Data as given in PubChem BioAssay.
The source made the active and inactive calls.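 How the source made its calls, unless noted: active means inhibition above 20% together with a positive visual image hit; inconclusive means visual image hit but inhibition not above 20%; inactive means no visual image hit.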

Columns and labels:
[1] = inhibitors of TNFa-induced NFkB p65 translocation, primary screen, imaging, HUVEC, MLSMR starter and 10KST1 sets (AID 438); conditions: HUVEC TNFa-induced p65 nuclear translocation; cell count: measured here: nuclei count (cytotoxicity indicator), at 2.08 µM; inhibition: at 2 µM, stronger effect = higher value, 0% TNFa-plus-vehicle, 100% no-TNFa wells;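 further: compound added about 3h40 before a 20 min TNFalpha stimulation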;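 on inhibition: signal is the nuclear over cytoplasmic p65 intensity ratio per well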
[2] = reduction of polyQ htt aggregates in cells – imaging, exon1htt(103Q)mCFP cells, high-content imaging, primary screen (AID 483;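 active means visual image review flags a hit and inhibition of aggregation exceeds 20%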;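 further: compound exposure lasted 3 days before fixation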;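 on nuclei count: percent of the per-plate median nuclei count of sample wells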); conditions: exon1htt(103Q)mCFP cell line, aggregate imaging, at 2 µM; inhibition of aggregation: stronger effect = higher value; nuclei count: measured here: cell count, toxicity
[3] = endothelial E-selectin expression blockers – imaging, HUVEC, immunofluorescence, MLSMR starter and 10KST1 sets, primary screen (AID 487;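 active means visually confirmed hit in the image check and inhibition above 20%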;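 on inhibition: signal is fraction of cell area covered by stained E-selectin grains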;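 on nuclei count: 100% = median nuclei count of all wells on the same plate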); conditions: HUVEC TNFalpha-induced E-selectin immunofluorescence imaging, at 2 µM; inhibition: stronger effect = higher value; nuclei count: measured here: cell number, toxicity
[4] = target: Voltage-gated potassium channel subunit beta-2 (Rattus norvegicus) (UniProt P62483); assay: inhibitors of rat Kvbeta2 reductase activity – biochemical, NADPH fluorescence, primary screen (AID 622;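 active means fluorescence slope higher than the sample average by over 3 SD, cut at about -0.22 in these data, passing the limit was not always enough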;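 further: slope of raw intensity against log time taken from 70 to 1610 s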); conditions: recombinant KvBeta, 4-cyanobenzaldehyde reduction, at 10 µM, stronger effect = higher value
Chain of Voltage-gated potassium channel subunit beta-2 (Rattus norvegicus) (P62483 whole entry, looked up): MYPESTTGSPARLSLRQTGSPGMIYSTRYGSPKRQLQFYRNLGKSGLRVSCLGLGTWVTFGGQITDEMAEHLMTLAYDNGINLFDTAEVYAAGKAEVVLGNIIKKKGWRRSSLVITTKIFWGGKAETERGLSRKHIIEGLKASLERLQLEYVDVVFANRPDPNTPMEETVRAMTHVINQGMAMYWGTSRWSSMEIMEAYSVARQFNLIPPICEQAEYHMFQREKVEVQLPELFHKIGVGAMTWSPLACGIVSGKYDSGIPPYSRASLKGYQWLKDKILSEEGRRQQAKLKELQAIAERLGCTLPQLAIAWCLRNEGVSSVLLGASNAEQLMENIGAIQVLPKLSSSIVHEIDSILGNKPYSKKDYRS

[5] = target: Voltage-gated potassium channel subunit beta-2 (Rattus norvegicus) (UniProt P62483); assay: enhancers of rat Kvbeta2 NADPH turnover – biochemical, NADPH fluorescence, primary screen (AID 623;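 active means NADPH fluorescence slope more negative than the mean of all samples by about 3 SD, 99.7% confidence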;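 further: fluorescence intensity change per second fitted from 20 to 320 s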); conditions: Recombinant KvBeta, NADPH fluorescence decrease slope, 10 min; at 10 µM; stronger effect = lower value
[6] = target: Alpha-2C adrenergic receptor (Homo sapiens) (UniProt P18825); assay: compounds altering alpha2C-coupled GIRK flux – cell-based, HEK293 alpha2C/GIRK1/2, thallium flux, primary screen (AID 624;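 active means fluorescence slope after compound addition differing from the mean of all screened samples at 99.7% confidence, in either direction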;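 further: slope of fluorescence ratio to pre-addition baseline per second over 15 to 24 s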); conditions: thallium flux BTC fluorescence, at 10 µM, actives lie on both sides
Chain of Alpha-2C adrenergic receptor (Homo sapiens) (P18825 whole entry, looked up): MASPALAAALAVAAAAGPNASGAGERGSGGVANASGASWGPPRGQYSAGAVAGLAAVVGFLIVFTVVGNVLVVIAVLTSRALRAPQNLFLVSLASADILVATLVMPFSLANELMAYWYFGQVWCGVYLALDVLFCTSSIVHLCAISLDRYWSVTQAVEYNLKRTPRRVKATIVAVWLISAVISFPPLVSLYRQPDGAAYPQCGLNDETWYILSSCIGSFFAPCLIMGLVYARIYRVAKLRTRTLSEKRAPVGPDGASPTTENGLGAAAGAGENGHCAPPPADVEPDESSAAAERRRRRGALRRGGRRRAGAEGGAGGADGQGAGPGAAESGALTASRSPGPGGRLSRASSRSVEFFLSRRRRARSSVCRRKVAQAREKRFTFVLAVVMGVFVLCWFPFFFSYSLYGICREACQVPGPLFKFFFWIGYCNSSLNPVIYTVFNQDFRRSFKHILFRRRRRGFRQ

[7] = blockers of RIG-like receptor reporter activation – cell-based, Sendai virus stimulus, luciferase, 10K MLSCN set, TLR/RLR signaling modifier project, primary screen (AID 602276;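 active means inhibition at or above 50% at 10 µM; inactive means inhibition below 50%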;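 further: firefly luciferase from ISG56 promoter only with Renilla not read in this screen; 0% = Sendai virus plus DMSO and 100% = medium plus DMSO without virus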); conditions: HEK293 RL24 IRF3 luciferase reporter, at 10 µM, stronger effect = higher value
[8] = TLR3 IRF3 reporter activation blockers – cell-based, poly I:C stimulus, luciferase, 10K MLSCN set, primary screen (AID 602277;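 active means inhibition of the reporter signal at or above 50%; inactive means inhibition below 50%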); conditions: HEK293-TLR3 RL24 IRF3 luciferase reporter, at 10 µM, stronger effect = higher value

SMILES	cell count [1]	inhibition [1]	inhibition of aggregation [2]	nuclei count [2]	inhibition [3]	nuclei count [3]	fluorescence slope [4]	NADPH fluorescence slope [5]	slope [6]	inhibition [7]	inhibition [8]
CCCOc1ccc(S(=O)(=O)NCCCN2CCOCC2)c2ccccc12	402	5.8% (inactive)	-33.7% (inactive)	106%	-43.1% (inactive)	118%	-0.418 (inactive)	-4.8e-05 (inactive)	0.00402 (inactive)	16% (inactive)	13.7% (inactive)
CNC(=O)C1C2C=CC3(O2)C1C(=O)N(C1CC1)C3C(=O)NCc1ccc(OC)cc1 (stereo not drawn)	199	11.8% (inactive)	-5.5% (inactive)	102%	41.6% (inactive)	98.4%	-0.533 (inactive)	-3.2e-05 (inactive)	0.00639 (inactive)	14.1% (inactive)	20.2% (inactive)
O=C(CN1CCOCC1)N1CCCc2c1c(=O)oc1ccc(OCc3ccccc3)cc21	427	7.3% (inactive)	5.6% (inactive)	109%	-40.7% (inactive)	109%	-0.589 (inactive)	-4.6e-05 (inactive)	0.00267 (inactive)	-0.877% (inactive)	9.59% (inactive)
CCOCCCNC(=O)c1ccc2c(c1)N(Cc1ccccc1)C(=O)CS2=O (stereo not drawn)	754	-7.4% (inactive)	-19% (inactive)	94.2%	-20.2% (inactive)	125%	-0.525 (inactive)	-1e-05 (inactive)	0.00701 (inactive)	-4.11% (inactive)	21% (inactive)
COc1ccc(CCNC(=O)C2CCN(C(=O)N(C)C)CC2)cc1OC	618	0.9% (inactive)	3.5% (inactive)	44.3%	-74.3% (inactive)	106%	-0.386 (inactive)	-1.9e-05 (inactive)	0.00486 (inactive)	6.71% (inactive)	-1.45% (inactive)
N#Cc1cc2c(nc1SCC(=O)Nc1sc3c(c1C#N)CCC3)CCCCC2	606	5.3% (inactive)	-0.2% (inactive)	103%	32.4% (inactive)	104%	-0.323 (inactive)	-4.1e-05 (inactive)	0.00575 (inactive)	1.89% (inactive)	-0.19% (inactive)
Cn1cnc(S(=O)(=O)Nc2ccc(C(F)(F)F)cc2)c1	480	2.2% (inactive)	-3.4% (inactive)	117%	14.3% (inactive)	103%	-0.357 (inactive)	-6.4e-05 (inactive)	0.00601 (inactive)	2.5% (inactive)	18% (inactive)
CC(C)(C)n1nnnc1CN1CCC(NC(=O)NC2CCCCC2)CC1	345	-18.5% (inactive)	10.8% (inactive)	93%	-45.9% (inactive)	115%	-0.324 (inactive)	9.8e-06 (inactive)	0.00372 (inactive)	11% (inactive)	18.5% (inactive)
CCOC(=O)CSc1nc2c(c(-c3ccc(C)o3)c1C#N)CCCC2	430	-4.4% (inactive)	-20.4% (inactive)	100%	-63.3% (inactive)	128%	-0.447 (inactive)	-9.4e-05 (inactive)	0.00861 (inactive)	10.2% (inactive)	18.3% (inactive)
CCOC(=O)CN(C(=O)CSc1nnc(-c2ccncc2)n1CCCN(C)C)c1ccccc1	570	-11.3% (inactive)	12.2% (inactive)	89.1%	-14.2% (inactive)	92.8%	-0.615 (inactive)	-1.7e-05 (inactive)	0.00606 (inactive)	14.2% (inactive)	30.4% (inactive)
CCN(CC)C(=O)COC(=O)c1ccc(O)cc1	440	7.7% (inactive)	9.9% (inactive)	83.5%	-5.4% (inactive)	99.1%	-0.512 (inactive)	2.3e-05 (inactive)	0.00516 (inactive)	-1.76% (inactive)	-1.25% (inactive)
O=C(Nc1nnc(CCN2CCCCC2)s1)C1CCCCC1	455	-11.2% (inactive)	7% (inactive)	113%	-31.8% (inactive)	102%	-0.411 (inactive)	-6e-05 (inactive)	0.00451 (inactive)	15.1% (inactive)	16.5% (inactive)
CCc1nc(C)ccc1OCC(=O)O	332	1% (inactive)	-30% (inactive)	89.2%	9.9% (inactive)	102%	-0.459 (inactive)	-6.3e-05 (inactive)	0.00578 (inactive)	-11.9% (inactive)	-14.7% (inactive)
Cc1ccc2cccc(SCC(=O)N3CCOCC3)c2n1	286	-6.7% (inactive)	28% (inactive)	72.7%	-45.8% (inactive)	105%	-0.327 (inactive)	7.7e-06 (inactive)	0.00384 (inactive)	6.65% (inactive)	31.6% (inactive)
Cc1cc(N2CCC3(CC2)OCCO3)n2nc(C)c(-c3ccc(Cl)cc3)c2n1	495	-19.7% (inactive)	-48.2% (inactive)	61.2%	-11.4% (inactive)	94.7%	-0.544 (inactive)	7.5e-07 (inactive)	0.00741 (inactive)	12.3% (inactive)	12.1% (inactive)
O=C(NC1CCCC1)C(c1ccco1)N(Cc1ccccc1)C(=O)c1csnn1 (stereo not drawn)	426	5.4% (inactive)	-6.3% (inactive)	97.6%	-9.3% (inactive)	107%	-0.582 (inactive)	-3.8e-05 (inactive)	0.006 (inactive)	17.4% (inactive)	29.4% (inactive)
COc1ccccc1N1CC(C(=O)Nc2cccc(C(=O)O)c2)CC1=O (stereo not drawn)	495	-16.1% (inactive)	10.1% (inactive)	76.3%	-32.1% (inactive)	127%	-0.547 (inactive)	2.1e-05 (inactive)	0.00458 (inactive)	-5.85% (inactive)	-4.45% (inactive)
C=CCn1c(SCC(=O)O)nnc1-c1cccc(Cl)c1	753	1.3% (inactive)	-0.4% (inactive)	103%	19.3% (inactive)	108%	-0.453 (inactive)	-8e-06 (inactive)	0.00296 (inactive)	8.76% (inactive)	18.9% (inactive)
C=CCNC(=O)CN(c1cccc(Br)c1)S(C)(=O)=O	322	-0.5% (inactive)	13.9% (inactive)	95.4%	21.4% (inactive)	115%	-0.509 (inactive)	2.5e-05 (inactive)	0.00557 (inactive)	8.3% (inactive)	14.4% (inactive)
COc1cc(NC(=O)C(C)Oc2ccccc2)c(C(=O)O)cc1OC (stereo not drawn)	622	-1.5% (inactive)	-0.9% (inactive)	108%	-23.7% (inactive)	101%	-0.606 (inactive)	-2.5e-05 (inactive)	0.00509 (inactive)	19% (inactive)	19.4% (inactive)
c1cc2c(cc1Nc1nc(-c3ccc4c(c3)OCO4)cs1)OCCO2	351	0.4% (inactive)	10% (inactive)	104%	-36.9% (inactive)	118%	-0.188 (inactive)	-2.8e-06 (inactive)	0.00387 (inactive)	-63.5% (inactive)	-126% (inactive)
O=C(NCCOC(=O)C1COc2ccccc2O1)C1COc2ccccc2O1 (stereo not drawn)	357	-2.1% (inactive)	-2% (inactive)	106%	-99.1% (inactive)	128%	-0.48 (inactive)	-3.8e-05 (inactive)	0.00608 (inactive)	-2.25% (inactive)	19.3% (inactive)
C1CCc2nnc(-c3nnc4n3CCCCC4)n2CC1	396	3% (inactive)	-5.5% (inactive)	100%	-3.6% (inactive)	105%	-0.344 (inactive)	-2.9e-05 (inactive)	0.00555 (inactive)	11.6% (inactive)	10.3% (inactive)
Cc1cc(C)nc(NC(=O)c2cnc3sccn3c2=O)n1	650	-14% (inactive)	18.2% (inactive)	84.7%	-14.9% (inactive)	110%	-0.528 (inactive)	-3.1e-05 (inactive)	0.00661 (inactive)	17.6% (inactive)	47.4% (inactive)
CCOc1cc(C(=O)N2CCN=C2SC)cc(OCC)c1OCC	227	-4.9% (inactive)	-39.5% (inactive)	109%	-24.8% (inactive)	108%	-0.595 (inactive)	4.6e-06 (inactive)	0.00661 (inactive)	15.5% (inactive)	24.3% (inactive)
CCc1nnc(NC(=O)CSc2nnc(CSc3nc(C)cc(C)n3)n2CC)s1	424	-5% (inactive)	-13.6% (inactive)	128%	-40.7% (inactive)	129%	-0.37 (inactive)	8.3e-06 (inactive)	0.00824 (inactive)	-5.81% (inactive)	-12.1% (inactive)
O=C(COC(=O)c1ccccc1O)Nc1ccc(OC(F)F)cc1	674	5.1% (inactive)	-8.4% (inactive)	103%	-64.8% (inactive)	136%	-0.543 (inactive)	7.7e-06 (inactive)	0.00583 (inactive)	-13.8% (inactive)	-42.2% (inactive)
Cn1nc(C(=O)N2CCOCC2)c2ccccc2c1=O	321	5.2% (inactive)	12.2% (inactive)	109%	-79.4% (inactive)	130%	-0.43 (inactive)	-3.1e-05 (inactive)	0.00337 (inactive)	9.89% (inactive)	32% (inactive)
